Here are results for 38 compounds from PubChem BioAssay (NCATS).

Several values for one entry are separate records, joined by “and”; a condition that tells them apart may be missing. Equal entries are not always repeated. Records with an inconclusive call do not appear. A number with no mark means an inactive call. Activity calls are given as the source filed them. Calls follow the shape of the dose curve; as a rule, active = well fitted curve in the direction sought with a large enough effect; inconclusive = small, poorly fitted or top-dose-only effect, or another doubt; inactive = no such curve, though single readings can be large or run the other way. Where a SMILES comes first, the peptide text is derived from it. [ ]: non-standard residue; d: D form. pGlu = O=C1CC[C@@H](C(=O)O)N1
% is scaled to controls: 0 for no effect and ±100 for the full control effect; potency is read from the fitted curve at half-maximal effect.

The test is described as follows: qHTS Assay for Identifying Gametocytocidal Compounds (AID 743244).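 As to max response: actives lower the fluorescent signal which means gametocytes are killed.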 Conditions: P. falciparum 3D7 stage III-V gametocytes, alamarBlue, 72 h; max response: hits give low values. An outline of the steps: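 P. falciparum 3D7 stage III–V gametocytes (20,000 cells/well) were exposed to compounds for 72 h at 37 °C, 5% CO2. AlamarBlue was then added for 24 h; decreased resorufin fluorescence (Ex 525/Em 598 nm) indicated loss of viability.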
(qHTS replaces the single test concentration by a dilution series.)
For `CO[C@H]1C[C@H](O[C@@H]2/C(C)=C/C[C@@H]3C[C@@H](C[C@]4(CC[C@H](C)[C@@H](C5CCCCC5)O4)O3)OC(=O)[C@@H]3C=C(C)/C(=N/O)[C@H]4OC/C(=C\C=C\[C@@H]2C)[C@]43O)O[C@@H](C)[C@@H]1O`, the max response was -14.2%. The same measure, in the same setting: the result for `CCCCCCCCCC(=O)NO` reads -1.94% and 4.66%; that for `CC[C@@H](C)[C@H](N)C(=O)O`, -5.92%; that for `Cc1cc2nc3c(=O)[nH]c(=O)nc-3n(C[C@H](O)[C@H](O)[C@H](O)COP(=O)(O)OP(=O)(O)OC[C@H]3O[C@@H](n4cnc5c(N)ncnc54)[C@H](O)[C@@H]3O)c2cc1C`, -3.17%. Still for that read-out and setting: the result for `C=CC1=C(C(=O)O)N2C(=O)[C@@H](NC(=O)/C(=N\O)c3csc(N)n3)[C@H]2SC1` (stereo in doubt) reads 1.2% and 8.54%; that for `O=C1NCCN1c1ncc([N+](=O)[O-])s1`, -6.09%. Take `CC(C)c1nc(N(C)S(C)(=O)=O)nc(-c2ccc(F)cc2)c1/C=C/C(O)CC(O)CC(=O)O` (stereo not drawn): the max response is 12%. Still for that read-out and setting: then `CC[C@H](C)[C@H](NC(=O)[C@H](Cc1ccccc1)NC(=O)[C@H](C)NC(=O)[C@H](CC(=O)O)NC(=O)[C@H](CCCCN)NC(=O)[C@H](CO)NC(=O)[C@@H]1CCCN1C(=O)[C@@H]1CCC(=O)N1)C(=O)NCC(=O)N[C@@H](CC(C)C)C(=O)N[C@@H](CCSC)C(N)=O` ([pGlu]PSKDAFIGLM-NH2), with 13.3%. On the same count and under the same terms, then `CC(=O)Nc1ccc(NC(=S)NC(=O)c2ccc(C(C)(C)C)cc2)cc1`, with -8.07%.

With `O=C(O)CC/C=C\CC[C@@H]1[C@@H](N2CCCCC2)[C@@H](O)C[C@@H]1OCc1ccc(-c2ccccc2)cc1`, the max response is -9.09%.

With `CC(=O)Oc1cc(C(F)(F)F)ccc1C(=O)O`, the max response was 17%. Turning to `Nc1nc(/C(=C/CC(=O)O)C(=O)N[C@@H]2C(=O)N3C(C(=O)O)=CCS[C@H]23)cs1`, the max response is -2.9%. The same measure, in the same setting: the result for `CC(C)=CCC/C(C)=C/CC/C(C)=C/CC/C=C(\C)CC/C=C(\C)CCC=C(C)C` reads -7.41% and 5.06%. `CCOC(=O)[C@@H](N)CS`: the max response was 0.746%. As for `CO/N=C(\C(=O)N[C@@H]1C(=O)N2C(C(=O)O)=C(CSc3nnnn3C)CS[C@H]12)c1csc(N)n1`, the max response was 2.87%. As to `CC(C)(COP(=O)(O)OP(=O)(O)OC[C@H]1O[C@@H](n2cnc3c(N)ncnc32)[C@H](O)[C@@H]1OP(=O)(O)O)C(O)C(=O)NCCC(=O)NCCS` (stereo partly drawn), the max response is -9.49%.

For `CCCCCCCCCc1ccc(OCCOCCO)cc1`, the max response was -0.96%. On the same count and under the same terms, the result for `CC(=O)Nc1c(I)c(C(=O)N[C@H]2C(O)O[C@H](CO)[C@@H](O)[C@@H]2O)c(I)c(N(C)C(C)=O)c1I` (stereo partly drawn) reads 5.57%; that for `CCOC(=S)SSC(=S)OCC`, 0.863%.

For the compound `O=P(O)(O)OP(=O)(O)OP(=O)(O)O`, the max response is 1.26%. `OC[C@H]1OC([S-])[C@H](O)[C@@H](O)[C@@H]1O.[Au+]` (stereo partly drawn): the max response is -13.3%. The same measure, in the same setting: the result for `CCCCCCCCCCCCOCCCN` reads -2.81%. Turning to `CN=C1C=CC(=C(c2ccc(N(C)C)cc2)c2ccc(N(C)C)cc2)C=C1`, the Potency is 3.55 µM (active). As for `CC12CCC(C[N+](C)(CCC[N+](C)(C)C)C1)C2(C)C` (stereo not drawn), the max response is -4.18%.

Turning to `Cc1cc(C(=O)NCCc2ccc(S(=O)(=O)NC(=O)NN3CCCCCC3)cc2)no1`, the max response is 4.46%. The same measure, in the same setting: then `O=P(O)(O)OC[C@H]1O[C@](O)(COP(=O)(O)O)[C@@H](O)[C@@H]1O`, with 2.17%; and `CN(C)CCOc1ccc(/C(=C(/CCCl)c2ccccc2)c2ccccc2)cc1`, with 7.93%. Still for that read-out and setting: then `CC(C)[C@@H](N)C(=O)O`, with 7.16%. With `CC1=CC(=C(c2ccc(N)cc2)c2ccc(N)cc2)C=CC1=N`, the Potency was 7.94 µM (active). On to `CC(CCc1ccc(O)cc1)NCC(O)c1ccc(O)cc1` (stereo not drawn), for which the max response is 16.5%. The same measure, in the same setting: the result for `CNC(=O)OCc1cccc(COC(=O)NC)n1` reads 8.67%; that for `CC(=O)N[C@@H]([C@@H](O)[C@H](O)[C@H](O)CO)[C@@H](O)CC(=O)C(=O)O`, 14.7%. Still for that read-out and setting: then `CCCCCCCCCCCC(=O)OCC(O)CO` (stereo not drawn), with 3.54%; and `NCCCC[C@H](N)C(=O)O`, with 5.86%; and `O=C1NC(=O)[C@H]2[C@@H]1[C@@H]1C=C[C@H]2C1`, with -6.7%. The same measure, in the same setting: then `COc1c(O[C@@H]2O[C@H](CO)[C@@H](O)[C@H](O)[C@H]2O)cc2c(c1OC)-c1ccc(SC)c(=O)cc1[C@@H](NC(C)=O)CC2`, with 22%; and `O=C(NCCNCC(O)COc1ccc(O)cc1)N1CCOCC1` (stereo not drawn), with -13.8%. Take `NC(=O)c1ccc[n+]([C@@H]2O[C@H](COP(=O)([O-])OP(=O)(O)OC[C@H]3O[C@@H](n4cnc5c(N)ncnc54)[C@H](O)[C@@H]3O)[C@@H](O)[C@H]2O)c1`: the max response is 2.6%.
